About 83,000 compounds went through this panel and 20% of them were active in at least one assay; those are over-represented in the sample as a whole.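 Method: cells in 96-well plates; compound added at one concentration; 48 h incubation; percent growth measured; values under 10 scored active.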 Values without a mark were called inactive. Calls of active or inactive are those of the source.
Columns and labels:
Assay in all cases: NCI-60 one-dose screen, 48 h (100 = growth as untreated, 0 = no growth, -100 = all killed)
Settings in all cases: 10 µM unless noted
[1] = test system: NCI-H23 lung
[2] = test system: NCI-H226 lung
[3] = test system: NCI-H322M lung
[4] = test system: HOP-62 NSCLC
[5] = test system: NCI-H460 lung
[6] = test system: HOP-92 NSCLC
[7] = test system: NCI-H522 lung
[8] = test system: A549/ATCC NSCLC
[9] = test system: 786-0 renal
[10] = test system: COLO 205 colon
[11] = test system: DU-145 prostate
[12] = test system: K-562 leukemia
[13] = test system: MALME-3M melanoma
[14] = test system: MDA-MB-231 breast
[15] = test system: RXF 393 renal
[16] = test system: SF-268 CNS
[17] = test system: SF-539 CNS
[18] = test system: UACC-257 melanoma
[19] = test system: M14 melanoma

For `O=S(=O)(NCCNc1nccc(-c2c(-c3ccc(F)cc3)nc3sccn23)n1)c1ccc(F)cc1`, the growth [1] was 78.7%, the growth [2] was 72.8% and the growth [3] was 77.4%. For the same compound, the growth [4] was 84.4%, the growth [5] was 48.6% and the growth [6] was 82.7%. For the same compound, the growth [7] was 89.6%, the growth [8] was 49.3% and the growth [9] was 73.7%. It also gave a growth [10] of 58.8%, a growth [11] of 75.9% and a growth [12] of 56.7%. The growth [13] was 76.8%, the growth [14] was 78.4% and the growth [15] was 70%. It also gave a growth [16] of 79.2%, a growth [17] of 102% and a growth [18] of 102%. It also gave a growth [19] of 73.7%.
`Fc1ccc(CNCCNc2ncnc3c2cnn3-c2ccccc2)cc1` showed a growth [1] of 103%, a growth [2] of 102% and a growth [3] of 100%. For the same compound, the growth [4] was 90.4%, the growth [5] was 104% and the growth [6] was 61.8%. It also gave a growth [7] of 99.9%, a growth [8] of 91.7% and a growth [9] of 83.5%. For the same compound, the growth [10] was 89.6%, the growth [11] was 114% and the growth [12] was 83.3%. The growth [13] was 92.4%, the growth [14] was 79% and the growth [15] was 74.6%. For the same compound, the growth [16] was 92.3%, the growth [17] was 100% and the growth [18] was 85.6%. The growth [19] was 103%.
In the case of `Fc1ccccc1-c1nc(-c2nc3cc(Cl)c(Cl)cc3[nH]2)c2ccccn12`, the growth [1] is reported as 69.2%, the growth [2] is reported as 78.5% and the growth [3] is reported as 67.8%. For the same compound, the growth [4] was 68.8%, the growth [5] was 57.3% and the growth [6] was 49.6%. It also gave a growth [7] of 72.5%, a growth [8] of 72.2% and a growth [9] of 86.4%. It also gave a growth [10] of 89.6%, a growth [11] of 51.5% and a growth [12] of 73.1%. The growth [13] was 34.5%, the growth [14] was 91.4% and the growth [15] was 69.2%. The growth [16] was 77.4% and the growth [18] was 82.2%.
In the case of `COc1cc(-c2nn(-c3cccc(NC(=O)Nc4ccc(Cl)c(C(F)(F)F)c4)c3)cc2-c2ccncc2)ccc1Cl`, the growth [1] is reported as 5.69% (active), the growth [2] is reported as 12.1% and the growth [3] is reported as 32.3%. For the same compound, the growth [4] was 5.4% (active), the growth [5] was 1.7% (active) and the growth [6] was -37.5% (active). The growth [7] was -13.9% (active), the growth [8] was -10.4% (active) and the growth [9] was 15.1%. The growth [10] was -91.6% (active), the growth [11] was 20.3% and the growth [12] was 3.8% (active). For the same compound, the growth [13] was -14.9% (active), the growth [14] was -52.4% (active) and the growth [15] was -27.8% (active). The growth [16] was 13.8%, the growth [17] was 6.56% (active) and the growth [18] was -37.6% (active). For the same compound, the growth [19] was -11.6% (active).
For `Cc1ccc(S(=O)(=O)NCCNc2nccc(-c3c(-c4ccc(O)cc4)nc4sccn34)n2)cc1`, the growth [1] was 95.1%, the growth [2] was 98.8% and the growth [3] was 110%. It also gave a growth [4] of 113%, a growth [5] of 106% and a growth [6] of 101%. For the same compound, the growth [7] was 84%, the growth [8] was 94.1% and the growth [9] was 97.3%. It also gave a growth [10] of 104%, a growth [11] of 102% and a growth [12] of 81.7%. For the same compound, the growth [13] was 95.6%, the growth [14] was 97.7% and the growth [15] was 92.2%. For the same compound, the growth [16] was 95.6%, the growth [17] was 107% and the growth [18] was 108%. It also gave a growth [19] of 93.3%.
`COc1ccc(-c2c(N)n[nH]c2-c2cc(OC)c3c(c2)OCCO3)cc1` was tested, and the growth [1] was 87.6%, the growth [2] was 93.3% and the growth [3] was 107%. The growth [4] was 78.3%, the growth [5] was 83% and the growth [6] was 87.6%. The growth [7] was 12.5%, the growth [8] was 56% and the growth [9] was 88.9%. For the same compound, the growth [10] was 66.8%, the growth [11] was 96.1% and the growth [12] was 12.1%. The growth [13] was 39.3%, the growth [14] was 87.7% and the growth [15] was 74%. It also gave a growth [16] of 79.9%, a growth [18] of 88.1% and a growth [19] of 65.2%.
With `COc1ccc(/C=C2\CN(Cc3cn(CCNc4ccnc5cc(Cl)ccc45)nn3)C/C(=C\c3ccc(OC)c(OC)c3)C2=O)cc1OC` the growth [1] was 48%, the growth [2] was 17% and the growth [3] was 44.7%. The growth [4] was -7.73% (active), the growth [5] was -28.5% (active) and the growth [6] was -16.1% (active). For the same compound, the growth [7] was -67.8% (active), the growth [8] was 22.7% and the growth [9] was 15.9%. The growth [10] was 10.1%, the growth [11] was 0.0798% (active) and the growth [12] was 2.21% (active). The growth [13] was -27.7% (active), the growth [14] was -0.28% (active) and the growth [15] was -52.1% (active). The growth [16] was 9.6% (active), the growth [17] was -12.5% (active) and the growth [18] was 5.32% (active). The growth [19] was 3.7% (active).
`COc1cc(-c2nn(-c3cccc(NC(=O)c4ccc(N5CCOCC5)c(C(F)(F)F)c4)c3)cc2-c2ccncc2)ccc1Cl` showed a growth [1] of 15.6%, a growth [2] of 42.5% and a growth [3] of 54.2%. For the same compound, the growth [4] was 29.5%, the growth [5] was 5.02% (active) and the growth [6] was 11.5%. For the same compound, the growth [7] was 0.2% (active), the growth [8] was 3.58% (active) and the growth [9] was -3.26% (active). The growth [10] was -43.4% (active), the growth [11] was 10.9% and the growth [12] was 1.22% (active). For the same compound, the growth [13] was 36.2%, the growth [14] was -25.2% (active) and the growth [15] was -45.2% (active). For the same compound, the growth [16] was 22.5%, the growth [17] was -68.9% (active) and the growth [18] was 24.3%. For the same compound, the growth [19] was 1.42% (active).
